According to PubChem BioAssay (NCI):
This is part of a sample that, as a whole, favours compounds with a hit. Of some 83,000 tested, about 20% had one in any assay.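 Values shown are percent growth following 48 h exposure of cells in 96-well plates to a single concentration of compound; below 10 was considered active.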 A number with no mark means an inactive call. Calls of active or inactive are those of the source.

What was measured:
Experiment in all cases: NCI-60 one-dose screen, 48 h (100 = growth as untreated, 0 = no growth, -100 = all killed)
Conditions in all cases: 10 µM unless noted
SK-MEL-2 melanoma = tested on: SK-MEL-2 melanoma
EKVX NSCLC = tested on: EKVX NSCLC
SN12C renal = tested on: SN12C renal
UO-31 renal = tested on: UO-31 renal
TK-10 renal = tested on: TK-10 renal
ACHN renal = tested on: ACHN renal
CAKI-1 renal = tested on: CAKI-1 renal
A498 renal = tested on: A498 renal
CCRF-CEM leukemia = tested on: CCRF-CEM leukemia
MOLT-4 leukemia = tested on: MOLT-4 leukemia
RPMI-8226 leukemia = tested on: RPMI-8226 leukemia
OVCAR-8 ovarian = tested on: OVCAR-8 ovarian
OVCAR-5 ovarian = tested on: OVCAR-5 ovarian
OVCAR-4 ovarian = tested on: OVCAR-4 ovarian
SK-OV-3 ovarian = tested on: SK-OV-3 ovarian
IGROV1 ovarian = tested on: IGROV1 ovarian
OVCAR-3 ovarian = tested on: OVCAR-3 ovarian
HS 578T breast = tested on: HS 578T breast
NCI/ADR-RES ovarian = tested on: NCI/ADR-RES ovarian
SR leukemia = tested on: SR leukemia

Structure (SMILES) | growth (SK-MEL-2 melanoma) | growth (EKVX NSCLC) | growth (SN12C renal) | growth (UO-31 renal) | growth (TK-10 renal) | growth (ACHN renal) | growth (CAKI-1 renal) | growth (A498 renal) | growth (CCRF-CEM leukemia) | growth (MOLT-4 leukemia) | growth (RPMI-8226 leukemia) | growth (OVCAR-8 ovarian) | growth (OVCAR-5 ovarian) | growth (OVCAR-4 ovarian) | growth (SK-OV-3 ovarian) | growth (IGROV1 ovarian) | growth (OVCAR-3 ovarian) | growth (HS 578T breast) | growth (NCI/ADR-RES ovarian) | growth (SR leukemia)
c1cc(-c2nnc(SSc3ncnc4nc[nH]c34)o2)ccn1 | 15.9% | 82.3% | 55.8% | 30% | 17% | 45% | -6.89% (active) | 63% | 21.8% | 18% | 16.1% | 20.4% | 39.7% | 63.3% | 32.8% | 48.2% | 31.1% | 66% | 27.3% | –
COc1ccc(CNC(=O)[C@H](O)[C@@H](N)Cc2ccccc2)cc1 | 123% | 99.8% | 97.5% | 92% | 102% | 107% | 90.7% | 90.8% | 102% | 107% | – | – | 98% | – | 110% | 109% | 119% | 102% | 109% | 93.4%
O=C(Nn1c(NCC(=O)N2c3ccccc3Sc3ccccc32)nnc1-c1ccc(O)cc1)c1ccccc1 | 101% | 103% | 90.9% | 91.1% | 104% | 98.8% | 101% | 100% | -2.21% (active) | 125% | 101% | 104% | 90.4% | 105% | 101% | 102% | 114% | 108% | 93.7% | –
O=C(Nc1ccc(F)cc1F)c1cc(F)ccc1O | -20% (active) | 64.2% | -3.45% (active) | -16.1% (active) | 22.9% | 7.4% (active) | 3.45% (active) | -37.5% (active) | 30.4% | 5.84% (active) | – | – | 23.3% | 21% | 4.34% (active) | 21.4% | 1.72% (active) | 12% | 6.3% (active) | 4.78% (active)
COc1cc(C(=O)c2cc(C)c3[nH]c4ccc(O)cc4c3c2C)cc(OC)c1OC | 62.3% | 35.9% | 25% | 22.2% | 93.3% | 24.3% | 24.5% | -12.7% (active) | 15.5% | 15.1% | 8.34% (active) | 27.3% | 38.9% | 48.3% | 46.5% | 12.1% | -45% (active) | 38.1% | 8.01% (active) | –
O=C(CCN1C(=O)/C(=C/c2ccc(O)cc2)SC1=S)Nc1ccc(Cl)cc1 | 108% | 95.8% | 91.7% | 6.22% (active) | 108% | 84% | 92.5% | 95% | 46.7% | 84.7% | – | – | 95.6% | – | 71.8% | 79.7% | 99.4% | 92.8% | 104% | 110%
